Screens deposited in PubChem BioAssay by several laboratories.
Only some compounds are listed: those with a hit (about 4.6% of all), similar ones and a draw of the others.
SKKanGAS inh: SKKanGAS growth inhibition; S. pyogenes SKKanGAS, kanamycin growth, BacTiter-Glo, 6 h; inhibition, % at 7.5 µM; 300,000 tested, 1.3% active; AID 1662;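 active means mean replicate score, as percent of positive control median, at least 50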;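 further: strain carries kanamycin resistance gene driven by streptokinase promoter and grows in 40 µg/ml kanamycin; loss of luminescence reflects streptokinase promoter inhibition or plain growth inhibition; 0% = median of DMSO wells and 100% = positive control at its reference dose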
tim23-1 inh: growth inhibitors of tim23-1 mutant yeast; S. cerevisiae tim23-1 growth, BacTiter-Glo luminescence, 24 h; inhibition, % at 20 µM; 330,000 tested, 1.3% active;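 active means growth inhibition of the mutant yeast at or above 50%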;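 further: temperature-sensitive mutant grown at 25 °C; plate controls were DMSO-treated mutant yeast for no effect and medium wells lacking yeast for full effect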
NLRP3 yeast inh: NALP3 inhibition in yeast | Yeast reconstituted NLRP3/ASC/caspase-1, beta-gal luminescence, 24 h | inhibition, % at 10 µM | 330,000 tested, 0.39% active | AID 2825;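 active means inhibition of 50% or more; inactive means inhibition below 50%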;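 further: plate controls were induced DMSO wells for no effect and uninduced yeast grown without galactose for full effect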
PfHsp90 yeast 2: reduces growth (ATP signal) of yeast expressing P. falciparum Hsp90; S. cerevisiae expressing PfHsp90, BacTiter-Glo ATP, 48 h; yeast lacking PDR1 and PDR3 efflux regulators; inhibition, % at 9.4 µM; 310,000 tested, 0.32% active; AID 504621;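 active means every replicate shows inhibition above about 80%, whatever the replicate mean, limit read from the data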;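 further: 0% = DMSO neutral controls and 100% = 20 µM radicicol positive controls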
tim10-1 inh: tim10-1 yeast growth inhibition; 330,000 tested, 2.2% active; inhibition, % at 20 µM; S. cerevisiae tim10-1 ts strain growth, BacTiter-Glo, 24 h;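 active means inhibition of at least 40%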;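 further: mutant grown at 25 °C; 0% = DMSO wells with yeast and 100% = wells holding no yeast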
TIM10 inh: TIM10 yeast growth inhibition | inhibition, % at 10 µM | S. cerevisiae TIM10 strain growth, BacTiter-Glo luminescence, 24 h | 330,000 tested, 1.4% active;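 active means inhibition of 40% or more at the single tested concentration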;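 further: wild-type TIM10 isogenic control strain grown at permissive 25 °C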
An asterisk follows results filed as active; · = no result shown.

SMILES	SKKanGAS inh	tim23-1 inh	NLRP3 yeast inh	PfHsp90 yeast 2	tim10-1 inh	TIM10 inh
CCn1c(Cn2nnc(-c3ccccc3)n2)nnc1SCC(=O)N1CCOCC1	-2	8	15	6	4	8
O=C(/C=C/c1c(Cl)cccc1Cl)N1CCOCC1	5	-1	12	-12	-6	-7
CCN1CCN(Cc2ccc(NC(=O)c3cc(NC(=O)c4cc(-c5ccc(OC)cc5)n[nH]4)cc(OC)c3)cc2C(F)(F)F)CC1	71*	8	15	1	8	5
COC(=O)C1=C(C(=O)OC)[C@@H]2N(C)c3ccccc3[C@@]23C[C@@H](C(=O)OC)N(C(=O)c2cccs2)C3=N1	0	20	3	-21	17	27
COc1ccc(-c2cc(C(F)(F)F)n3nc(C(=O)Nc4c(C)n(C)n(-c5ccccc5)c4=O)cc3n2)cc1	·	·	·	5	·	·
CCC1CCCCN1S(=O)(=O)c1ccc(NC(=O)C2CCN(C(=O)c3ccco3)CC2)cc1 (configuration not stated)	3	15	5	1	10	-2
O=c1[nH]cnc2cc(-c3ccccc3)sc12	16	-5	19	-30	14	7
COc1ccccc1OCCNC(=O)Nc1cc(F)c(F)cc1Cl	-6	34	29	-13	33	18
CCC(C(=O)N1CCC(N2CCCCC2)CC1)n1nc(C)c2sc3ccccc3c2c1=O (configuration not stated)	53*	-9	15	-2	-1	5
COc1ccc(-c2nc(-c3ccc4c(c3)OCO4)[nH]c2-c2ccc(OC)cc2)cc1	55*	43	10	-20	17	24
Cn1c(N)c(C(=O)COC(=O)CCCc2c[nH]c3ccccc23)c(=O)n(C)c1=O	75*	4	9	-21	9	-1
CCCCn1c(CCCNC(=O)c2ccco2)nc2ccccc21	53*	4	10	1	23	6
O=C(c1ccncc1)N1CCN(c2ccc(F)cc2)CC1	-1	12	17	1	9	-11
O=C(NCc1cccnc1)Nc1cc(Cl)cc(Cl)c1	54*	-14	3	-9	-17	-4
Cc1ccc(-c2nnc(NC(=O)c3ccc([N+](=O)[O-])o3)o2)c(C)c1	70*	7	10	-54	9	-19
CCC1=NN(C(=O)c2ccccc2O)C(O)(c2ccccc2)C1 (configuration not stated)	54*	36	23	17	-15	21
COC(=O)C1CCN(C(=O)[C@H](C)NC(=O)C2CC(=O)N(c3ccc(F)cc3)C2)CC1 (some centres not stated)	0	11	-2	-22	13	9
COc1cc(OC)cc(C(=O)Nc2nnc(NC(=S)Nc3ccccc3)s2)c1	52*	9	18	7	18	20
Cc1ccc(C(=O)NC(=S)NNC(=O)c2ccc([N+](=O)[O-])cc2)cc1	80*	25	30	-12	6	12
O=C(CN1CCCC1)Nc1sc2c(c1C(=O)Nc1ccc(Br)cc1)CCC2	61*	40	11	-9	37	32
CC1(C)Cc2c(cnn2-c2cccc(F)c2)C(NC(=O)CN2CCCC2=O)C1 (configuration not stated)	-1	-2	6	-9	1	-6
O=S(=O)(NC1CC(NS(=O)(=O)OCC(Cl)(Cl)Cl)C2CCCCC12)OCC(Cl)(Cl)Cl (configuration not stated)	91*	-17	16	16	-8	-45
CC(C)(C)c1ccc(Oc2cccc(C3CC(=O)C(C4NCCc5ccccc54)C(=O)C3n3cncn3)c2)cc1 (configuration not stated)	96*	10	-11	3	7	22
COc1cnc(-c2ccccc2)nc1Oc1ccc(C(C)(C)C)cc1	93*	14	12	8	8	22
O=c1c2cn[nH]c2nc(SCc2cc(=O)n3cc(Br)ccc3n2)n1-c1ccc(Br)cc1	25	1	3	-14	16	11
SMILES	SKKanGAS inh	tim23-1 inh	NLRP3 yeast inh	PfHsp90 yeast 2	tim10-1 inh	TIM10 inh
Cc1ccc(C(=O)CC(=O)c2ccccc2C)c(O)c1	97*	49	0	-1	16	8
CC(C)C1OC2c3cccc4cccc(c34)C2N1c1ccccc1 (configuration not stated)	80*	-8	8	-14	10	-7
O=C(Nc1nnc(-c2ccco2)o1)c1ccc(Cl)s1	51*	18	8	17	15	1
COc1cc(C(=O)NNC(=S)NC(=O)c2ccc(F)cc2)cc(OC)c1OC	83*	1	6	3	14	29
CC(=O)c1ccc(OCCOc2ccc([N+](=O)[O-])cc2)cc1	-8	38	28	10	18	5
O=C(Nc1cccc([N+](=O)[O-])c1)c1cc2ccccc2cc1O	74*	9	33	-17	5	-21
CCCCn1c(N)c(N(CCC(C)C)C(=O)C2=COCCO2)c(=O)[nH]c1=O	0	-6	13	14	-11	1
Cc1onc(-c2ccccc2)c1C(=O)NC(=S)NNC(=O)c1ccc(O)cc1O	80*	28	6	-9	11	-20
CCc1cc2cc(C(=O)Nc3ccc(F)cc3)sc2s1	5	-1	20	-10	8	0
O=C(NNC1=Nc2cccc3cccc1c23)c1ccc(Br)cc1	114*	·	·	28	·	·
S=c1[nH]nc(COc2ccccc2)n1/N=C/C=C/c1ccccc1	-12	7	22	-2	16	20
Cc1cc(NCCCCCCCNc2cc(C)nc3cc([N+](=O)[O-])ccc23)c2ccc([N+](=O)[O-])cc2n1	·	·	·	26	·	·
O=[N+]([O-])c1ccccc1/C=C/c1ccc2ccccc2n1	-3	22	29	-14	-4	2
Cc1ccc(C(=O)Oc2oc(-c3ccccc3)nc2C=Nc2ccc(N(C)C)cc2)cc1	5	19	18	4	26	3
O=C(NC(NC(=S)Nc1cccc(Cl)c1)C(Cl)(Cl)Cl)OCc1ccccc1 (configuration not stated)	122*	7	26	12	0	11
CCCCn1c(NC(=O)c2ccccc2Cl)c(C#N)c2nc3ccccc3nc21	39	42	2	78*	26	26
Cc1ccc(C(=O)Nc2ccc(S(=O)(=O)N3CCCC3)cc2)o1	3	30	1	-21	7	10
COc1ccccc1CCNC(=O)C(=O)c1cn(CC(=O)N2CCOCC2)c2ccccc12	-6	7	13	-8	11	14
O=[N+]([O-])c1ccc(Cl)cc1Sc1nc2ccccc2o1	67*	24	-12	-1	13	20
COc1ccccc1OCCNC(=O)c1ccc(Br)cc1	-9	-27	31	97*	-30	-58
CC(=O)Oc1ccc2cc(-c3ccccc3)c(=O)oc2c1	-1	26	34	-31	31	7
Cc1ccc(N(CC(=O)Nc2ccccc2-c2ccccc2)S(=O)(=O)c2ccccc2)c(C)c1	8	28	16	-5	25	11
